Among the data in the supplement of paper PMC13380429 are morphology score and SARS-CoV-2 infection rate values, retold here.

Counter-ions that a name gives are not always drawn.

One test has as its system Vero E6 infected with SARS-CoV-2. Description: morphology score (similarity to uninfected cells); higher = more like uninfected cells. The settings on record: 24 h.
`c1cncc(CN2CCC(n3ncc4c(N5CCOCC5)nc(-c5ccc6[nH]ccc6c5)nc43)CC2)c1` (0.833333 µM) had a morphology score of 0.491.

As to `COC(=O)C1=C(C)NC(C)=C(C(=O)OC(C)C)[C@@H]1c1cccc2nonc12` [isradipine] (10 µM), the morphology score is -0.0665.

`COc1cccc(C2(O)CCCCC2CN(C)C)c1` (stereo not drawn) (10 µM): the morphology score worked out at 0.17.

The molecule `NS(=O)(=O)c1cc2c(cc1C(F)(F)F)NC(Cc1ccccc1)NS2(=O)=O` (stereo not drawn) [bendroflumethiazide] (10 µM) yielded a morphology score of 0.136.

`CCOc1ccn(-c2ccc(F)cc2)c(=O)c1C(=O)Nc1ccc(Oc2ccnc(N)c2Cl)c(F)c1` (10 µM): the morphology score was found to be 0.364.

`Cc1ccc(C23CNCC2C3)cc1` (stereo not drawn) [bicifadine] (10 µM): the morphology score was 0.0287.

`Cc1cccc(Nc2ccncc2S(=O)(=O)NC(=O)NC(C)C)c1` [torasemide] (10 µM) showed a morphology score of 0.215.

In the case of `CC1=NN=C(c2ccc(N)cc2)c2cc3c(cc2C1)OCO3` (10 µM), the morphology score was -0.0987.

`c1cn2cc(-c3ccc4cn[nH]c4c3)nc(Nc3ccc(N4CCOCC4)cc3)c2n1` (10 µM) gave a morphology score of 0.194.

As to `CCC(=N\O)/C(C)=C/c1ccc(F)cc1` (10 µM), the morphology score came to 0.0411.

In turn, `O=C1NC(c2cccc([N+](=O)[O-])c2)=CCN1c1ccccc1O` [icilin] (10 µM) showed a morphology score of 0.0675.

Take `CCOC(=O)c1c(C)[nH]c2ccc3c(c12)CN1CCc2cc(OC)ccc2C1O3` (stereo not drawn) (10 µM): the morphology score turned out to be 0.729.

`Cc1cc(O)c(C(=O)N[C@@H](C(=O)N[C@@H]2C(=O)N3C(C(=O)O)=C(CSc4nnnn4C)CS[C@H]23)c2ccc(O)cc2)cn1` [cefpiramide] (10 µM) returned a morphology score of 0.00194.

For the molecule `CC(C)(C)C(=O)OCOC(=O)[C@@H]1N2C(=O)C[C@H]2S(=O)(=O)C1(C)C` [sulbactam-pivoxil] (10 µM), the morphology score was found to be 0.184.

`COc1cc2c(cc1C(F)(F)F)N(C(=O)Nc1cc(F)cc(-c3cccnc3)c1)CC2` (10 µM) returned a morphology score of -0.0154.

Take `CCN1CCCC(OC(=O)C(c2ccccc2)c2ccccc2)C1` (stereo not drawn) [piperidolate] (10 µM): the morphology score came to 0.17.

In turn, `COC(=O)c1cc(OC)c2c(c1-c1c(CO)cc(OC)c3c1OCO3)OCO2` [bicyclol] (10 µM) came in with a morphology score of 0.199.

Molecule `CCCCCCCCCCCCCCCC(=O)OC(C)C` [isopropyl-palmitate] (10 µM) came in with a morphology score of 0.286.

As for `CN(C)CCOc1ccc(/C(=C(/CCCl)c2ccccc2)c2ccccc2)cc1` [Toremifene citrate] (10 µM), the morphology score worked out at 0.422.

In the case of `Clc1ccc(C(Cn2ccnc2)OCc2c(Cl)cccc2Cl)c(Cl)c1` (stereo not drawn) [isoconazole] (10 µM), the morphology score was determined as 0.222.

Molecule `O=C(NCCCN1CCOCC1)c1ccc(Cl)cc1` [eprobemide] (10 µM) displayed a morphology score of -0.0432.

With `CO[C@@]12[C@H](COC(N)=O)C3=C(C(=O)C(C)=C(N)C3=O)N1C[C@@H]1N[C@@H]12` [mitomycin-C] (10 µM), the morphology score amounted to 0.101.

The molecule `CCc1cccc(CC)c1NC(=O)c1nn(C)c2c1CCc1cnc(Nc3ccc(C(=O)NC4CCN(C)CC4)cc3OC(F)(F)F)nc1-2` (10 µM) had a morphology score of -0.0668.

`CCn1c(=O)c(-c2ccc(Cl)cc2Cl)cc2cnc(Nc3ccc(N4CCNCC4)c(F)c3)nc21` (0.833333 µM) yielded a morphology score of 0.097.

For the molecule `O=C(O)CCc1c(C(=O)O)[nH]c2cc(Cl)cc(Cl)c12` (10 µM), the morphology score was -0.0263.

With `C=CCN1CC[C@]23CCCC[C@H]2[C@H]1Cc1ccc(O)cc13` [levallorphan] (10 µM), the morphology score was -0.0532.

Molecule `C/C(=C\c1ccc(C(=O)O)cc1)c1ccc2c(c1)C(C)(C)CCC2(C)C` (10 µM) displayed a morphology score of -0.0726.

Turning to `O=C(O)c1ccccc1S` [o-mercapto-benzoic-acid] (10 µM), the morphology score amounted to 0.201.

For a further test the test system is unchanged. Description: SARS-CoV-2 infection rate relative to infected DMSO; higher = more infection, active = 60 or less. The settings on record: 24 h.
Take `CC(C)[C@@H](CS(=O)(=O)C(C)C)N1C(=O)[C@@](C)(CC(=O)O)C[C@H](c2cccc(Cl)c2)[C@H]1c1ccc(Cl)cc1` (10 µM): the SARS-CoV-2 infection rate is 114% (inactive).

For the molecule `NC(=O)c1cc([N+](=O)[O-])cc([N+](=O)[O-])c1` [nitromide] (10 µM), the SARS-CoV-2 infection rate is 83.5% (inactive).

Regarding `NC[C@@H]1CC[C@@H](N)[C@@H](O[C@H]2[C@H](O)[C@@H](O[C@H]3O[C@H](CO)[C@@H](O)[C@H](N)[C@H]3O)[C@H](N)C[C@@H]2N)O1` [dibekacin] (10 µM), the SARS-CoV-2 infection rate was 103% (inactive).

Consider `CC(C)(C)C(=O)NCCCC(=O)O` [pivagabine] (10 µM), for which the SARS-CoV-2 infection rate was 105% (inactive).

For the molecule `C=C(C)[C@@H]1CC=C(CO)CC1` [perillyl-alcohol] (10 µM), the SARS-CoV-2 infection rate is 100% (inactive).

Consider `O=C(O)CCc1ccc(NCc2cccc(Oc3ccccc3)c2)cc1` (10 µM), for which the SARS-CoV-2 infection rate was 116% (inactive).

Regarding `Oc1ccc2ccccc2c1Cc1c(O)ccc2ccccc12` (10 µM), the SARS-CoV-2 infection rate was 104% (inactive).

On to `Cc1c(C(=O)NN2CCOCC2)nn(-c2ccc(Cl)cc2Cl)c1-c1ccc(I)cc1` (10 µM), for which the SARS-CoV-2 infection rate is 87.5% (inactive).

`O=C(O)[C@H]1O[C@@H](Oc2cc3oc(-c4ccccc4)cc(=O)c3c(O)c2O)[C@H](O)[C@@H](O)[C@@H]1O` [baicalin] (10 µM): the SARS-CoV-2 infection rate was 100% (inactive).

In the case of `Cn1c(=O)c2c(ncn2CCOC(=O)C(C)(C)Oc2ccc(Cl)cc2)n(C)c1=O` [etofylline-clofibrate] (10 µM), the SARS-CoV-2 infection rate was 114% (inactive).

Consider `CN1C[C@@H](NS(=O)(=O)N(C)C)C[C@@H]2c3cccc4c3c(cn4C)C[C@H]21` [mesulergine] (10 µM), for which the SARS-CoV-2 infection rate was 93.5% (inactive).

For the molecule `O=C(O)C(F)(F)C(F)(F)C(F)(F)C(F)(F)C(F)(F)C(F)(F)C(F)(F)F` [ammonium-perfluorocaprylate] (10 µM), the SARS-CoV-2 infection rate was 112% (inactive).

Take `c1cncc(CN2CCC(n3ncc4c(N5CCOCC5)nc(-c5ccc6[nH]ccc6c5)nc43)CC2)c1` (0.833333 µM): the SARS-CoV-2 infection rate is 69% (inactive).

`COC(=O)C1=C(C)NC(C)=C(C(=O)OC(C)C)[C@@H]1c1cccc2nonc12` [isradipine] (10 µM): the SARS-CoV-2 infection rate was 104% (inactive).

For `COc1cccc(C2(O)CCCCC2CN(C)C)c1` (stereo not drawn) (10 µM), the SARS-CoV-2 infection rate was 104% (inactive).

As for `NS(=O)(=O)c1cc2c(cc1C(F)(F)F)NC(Cc1ccccc1)NS2(=O)=O` (stereo not drawn) [bendroflumethiazide] (10 µM), the SARS-CoV-2 infection rate was 87.5% (inactive).

For the molecule `CCOc1ccn(-c2ccc(F)cc2)c(=O)c1C(=O)Nc1ccc(Oc2ccnc(N)c2Cl)c(F)c1` (10 µM), the SARS-CoV-2 infection rate was 107% (inactive).

Consider `Cc1ccc(C23CNCC2C3)cc1` (stereo not drawn) [bicifadine] (10 µM), for which the SARS-CoV-2 infection rate was 107% (inactive).

On to `Cc1cccc(Nc2ccncc2S(=O)(=O)NC(=O)NC(C)C)c1` [torasemide] (10 µM), for which the SARS-CoV-2 infection rate is 102% (inactive).

As to `CC1=NN=C(c2ccc(N)cc2)c2cc3c(cc2C1)OCO3` (10 µM), the SARS-CoV-2 infection rate is 112% (inactive).

Regarding `c1cn2cc(-c3ccc4cn[nH]c4c3)nc(Nc3ccc(N4CCOCC4)cc3)c2n1` (10 µM), the SARS-CoV-2 infection rate is 104% (inactive).

With `CCC(=N\O)/C(C)=C/c1ccc(F)cc1` (10 µM), the SARS-CoV-2 infection rate was 110% (inactive).

On to `O=C1NC(c2cccc([N+](=O)[O-])c2)=CCN1c1ccccc1O` [icilin] (10 µM), for which the SARS-CoV-2 infection rate was 100% (inactive).

On to `CCOC(=O)c1c(C)[nH]c2ccc3c(c12)CN1CCc2cc(OC)ccc2C1O3` (stereo not drawn) (10 µM), for which the SARS-CoV-2 infection rate is 28.5% (active).

`Cc1cc(O)c(C(=O)N[C@@H](C(=O)N[C@@H]2C(=O)N3C(C(=O)O)=C(CSc4nnnn4C)CS[C@H]23)c2ccc(O)cc2)cn1` [cefpiramide] (10 µM): the SARS-CoV-2 infection rate was 106% (inactive).

For `CC(C)(C)C(=O)OCOC(=O)[C@@H]1N2C(=O)C[C@H]2S(=O)(=O)C1(C)C` [sulbactam-pivoxil] (10 µM), the SARS-CoV-2 infection rate is 89% (inactive).

For `COc1cc2c(cc1C(F)(F)F)N(C(=O)Nc1cc(F)cc(-c3cccnc3)c1)CC2` (10 µM), the SARS-CoV-2 infection rate is 106% (inactive).

In the case of `CCN1CCCC(OC(=O)C(c2ccccc2)c2ccccc2)C1` (stereo not drawn) [piperidolate] (10 µM), the SARS-CoV-2 infection rate was 106% (inactive).

On to `COC(=O)c1cc(OC)c2c(c1-c1c(CO)cc(OC)c3c1OCO3)OCO2` [bicyclol] (10 µM), for which the SARS-CoV-2 infection rate was 88% (inactive).

`CCCCCCCCCCCCCCCC(=O)OC(C)C` [isopropyl-palmitate] (10 µM): the SARS-CoV-2 infection rate was 77% (inactive).

Turning to `CN(C)CCOc1ccc(/C(=C(/CCCl)c2ccccc2)c2ccccc2)cc1` [Toremifene citrate] (10 µM), the SARS-CoV-2 infection rate was 77% (inactive).

On to `Clc1ccc(C(Cn2ccnc2)OCc2c(Cl)cccc2Cl)c(Cl)c1` (stereo not drawn) [isoconazole] (10 µM), for which the SARS-CoV-2 infection rate is 104% (inactive).

For the molecule `O=C(NCCCN1CCOCC1)c1ccc(Cl)cc1` [eprobemide] (10 µM), the SARS-CoV-2 infection rate is 108% (inactive).

Turning to `CO[C@@]12[C@H](COC(N)=O)C3=C(C(=O)C(C)=C(N)C3=O)N1C[C@@H]1N[C@@H]12` [mitomycin-C] (10 µM), the SARS-CoV-2 infection rate was 104% (inactive).

As for `CCc1cccc(CC)c1NC(=O)c1nn(C)c2c1CCc1cnc(Nc3ccc(C(=O)NC4CCN(C)CC4)cc3OC(F)(F)F)nc1-2` (10 µM), the SARS-CoV-2 infection rate was 111% (inactive).

For `CCn1c(=O)c(-c2ccc(Cl)cc2Cl)cc2cnc(Nc3ccc(N4CCNCC4)c(F)c3)nc21` (0.833333 µM), the SARS-CoV-2 infection rate is 106% (inactive).

Turning to `O=C(O)CCc1c(C(=O)O)[nH]c2cc(Cl)cc(Cl)c12` (10 µM), the SARS-CoV-2 infection rate is 104% (inactive).

With `C=CCN1CC[C@]23CCCC[C@H]2[C@H]1Cc1ccc(O)cc13` [levallorphan] (10 µM), the SARS-CoV-2 infection rate is 114% (inactive).

In the case of `C/C(=C\c1ccc(C(=O)O)cc1)c1ccc2c(c1)C(C)(C)CCC2(C)C` (10 µM), the SARS-CoV-2 infection rate is 102% (inactive).

For the molecule `O=C(O)c1ccccc1S` [o-mercapto-benzoic-acid] (10 µM), the SARS-CoV-2 infection rate was 101% (inactive).
